Experiment [1] can be described thus: NCI Yeast Anticancer Drug Screen. Data for the rad50 strain (AID 155).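 Further: 0% = growth of vehicle-only cultures of the same strain.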 The settings on record: S. cerevisiae rad50 strain growth inhibition; at 50.0 µM; active compounds read high. Put shortly:
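A DNA repair-deficient yeast mutant serves as the test organism; compound-induced growth inhibition is calculated against vehicle-treated cells.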

Experiment [2] can be described thus: NCI Yeast Anticancer Drug Screen. Data for the mec2-1 strain (AID 157). Particulars: S. cerevisiae mec2-1 strain, at 50.0 µM, active compounds read high. In a few lines:
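Yeast mec2-1 mutant treated with compound. Readout: growth inhibition vs vehicle controls.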

A short description of experiment [3]: NCI Yeast Anticancer Drug Screen. Data for the sgs1 mgt1 strain (AID 161).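 Further: 0% = growth of cultures given vehicle only.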 The settings on record: S. cerevisiae sgs1 mgt1 strain, at 50.0 µM, active compounds read high. In a few lines: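 Test agents were incubated with a DNA-repair-mutant yeast strain. Growth was then read and compared against vehicle-treated controls.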
Experiment [4] can be described thus: NCI Yeast Anticancer Drug Screen. Data for the cln2 rad14 strain (AID 165).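 Further: 0% = growth equal to vehicle treated cultures.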 The settings on record: S. cerevisiae cln2 rad14 strain, at 50.0 µM, active compounds read high. Put shortly: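 cln2 rad14 yeast strain; compound exposure; growth inhibition read vs vehicle controls.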
A short description of experiment [5]: NCI Yeast Anticancer Drug Screen. Data for the bub3 strain (AID 167). The settings on record: S. cerevisiae bub3 mutant strain, at 50.0 µM, active compounds read high. In a few lines: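 Inhibition values come from growth of compound-treated mutant yeast normalised to vehicle-treated controls.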
The nature of experiment [6]: NCI Yeast Anticancer Drug Screen. Data for the mlh1 rad18 strain (AID 175). The settings on record: S. cerevisiae mlh1 rad18 strain growth inhibition; at 50.0 µM; active compounds read high. Put shortly: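 Yeast w/ defined DNA-repair lesions; compound exposure; growth vs vehicle controls → % inhibition.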

Experimental findings from PubChem BioAssay (NCI) are described below.

The panel holds about 79,000 compounds, 15% with a hit somewhere; the sample as a whole holds those more often. Unmarked numbers belong to inactive results. Calls of active or inactive are those of the source. No stated cut-off is given here; in the data, active means growth inhibition above about 70%; inactive means the rest.

Turning to `CCC1CCN(CC)CC1`, the growth inhibition was 3.1% in experiment [1]; -37.4% in experiment [2]; 3.2% in experiment [3]; 1.8% in experiment [4]; -19.6% in experiment [5].
As to `O=C(c1ccc(F)cc1)c1ccc([N+](=O)[O-])cc1`, the growth inhibition in experiment [1] is 8.85%; in experiment [2], 8.1%; in experiment [3], -1.7%; in experiment [4] it was -19.9%; in experiment [5], -14.1%.
In the same order, the values of `N=c1nc2ccc3ccccc3c2nn1-c1ccc([N+](=O)[O-])cc1` are 88% (active), 16.4%, 13.8%, -5.4% and 18.6%.
Take `COC(=O)N1N=C(c2ccccc2)C(C(=O)OC)(C(=O)OC)c2ccccc21`: the growth inhibition is 45.7% in experiment [1]; 11.9% in experiment [2]; 24.6% in experiment [3]; 16.6% in experiment [4]; 20.2% in experiment [5].
In the same order, the values of `C[n+]1cccc(C(=O)c2ccccc2)c1` are 6.4%, -4.8%, 0.65%, 12.1% and -0.55%.
In the same order, the values of `Cc1ccc(C(=O)Nc2c(C)cccc2C)cc1` are 3.45%, -40.7%, 13.5%, 3.65% and -4.7%.
In the same order, the values of `COc1cc(C(=O)O)ccc1OC(C)=O` are 7.4%, -20.1%, -2.15%, 2.15% and -6.6%.
Take `C#CC1(O)CCC2[C@@H]3CCc4cc(Oc5nc(F)nc(-c6c7ccccc7cn6C)n5)ccc4C3CC[C@@]21C` (stereo partly specified): the growth inhibition in experiment [1] is 37.5%; in experiment [2], 25.3%; in experiment [3], 1.4%; in experiment [4], 5.05%; in experiment [5] it was 32.6%.
In the same order, the values of `C1=CCc2cc3c(cc2=C1)C=c1ccccc1=3` are -12.3%, -19.4%, -11.2%, -5.9% and -8.2%.
In the same order, the values of `CCOC(=O)c1c(-c2ccccc2)c(-c2ccccc2)cn1C` are 18.3%, -7.45%, 5.2%, 25.9% and 6.45%.
In the same order, the values of `Cc1cn(C2CC(O)C(CO)O2)c(=O)nc1NC1CC1` (stereo unspecified) are -7%, 3.45%, -1%, -13% and 0.6%.
Consider `CCO/C=N/c1oc(-c2ccccc2)nc1C#N`, for which the growth inhibition in experiment [1] is 4.6%; in experiment [2], 4.95%; in experiment [3] it was -4.85%; in experiment [4], -38.1%; in experiment [5] it was -12.1%.
Consider `COC(=O)C(C(=O)C(=O)Nc1cccc([N+](=O)[O-])c1)c1nc2ccc([N+](=O)[O-])cc2[nH]c1=O` (stereo unspecified), for which the growth inhibition in experiment [1] is 37.6%; in experiment [2] it was 17.6%; in experiment [3], -10.2%; in experiment [4], -37.8%; in experiment [5] it was 9.2%; in experiment [6] it was 46.5%.
In the case of `CSc1nnc(SC)s1`, the growth inhibition was -3.3% in experiment [1]; -22.6% in experiment [2]; -18.8% in experiment [3]; 22.9% in experiment [4]; 1.4% in experiment [5].
On to `CC(C)(C)/C(=N\O)c1ccccc1`, for which the growth inhibition in experiment [1] was -8.8%; in experiment [2] it was -13.6%; in experiment [3], -23.3%; in experiment [4], -8.05%; in experiment [5], -17.4%.
The corresponding values for `CC(c1ccccc1)C(OCc1ccccc1)OCc1ccccc1` (stereo unspecified) are -17.1%, 9.15%, 4.55%, -36.5% and 22.6%.
The corresponding values for `O=CC(O)C(O)C(O)C(O)C(=O)O.O=CC(O)C(O)C(O)C(O)C(=O)O.[NH-]C1CCCCC1[NH-].[Pt+2]` (stereo unspecified) are -7.65%, -9.8%, 8.2%, 4.25% and 6.35%.
The corresponding values for `O=C(OC[P+](c1ccccc1)(c1ccccc1)c1ccccc1)c1ccccc1` are 44%, 47.1%, 44.9%, 33.8% and 38.6%.
For the molecule `Cc1ccc2c(=O)[nH]cnc2c1`, the growth inhibition is -10.4% in experiment [1]; -23.2% in experiment [2]; 4.45% in experiment [3]; -7.6% in experiment [4]; 2% in experiment [5].
In the same order, the values of `CCOc1cn(C2CC(O)C(CO)O2)c(=O)[nH]c1=O` (stereo unspecified) are -1.35%, 7.75%, -6.95%, -10.9% and -16.2%.
The corresponding values for `CCCCCCCCCCOC(=O)C(C)O` (stereo unspecified) are 8.4%, 2.95%, 5.35%, 5.55% and -16.3%.
The corresponding values for `O=C(O)CCC(=O)NC1c2ccccc2Oc2ccccc21` are -5.9%, -1.75%, 11.6%, -10.2% and 7.85%.
`CC12CC(=O)Nc3ccccc3N1C(c1ccccc1)=NO2` (stereo unspecified): the growth inhibition in experiment [1] was -11.5%; in experiment [2], -29.4%; in experiment [3], -6.6%; in experiment [4], 3%; in experiment [5], -14.8%.
